Measured values published in PubChem BioAssay (NCATS).
Results filed as inconclusive are left out. A number with no mark means an inactive call. Activity calls are given as the source filed them. Calls follow the shape of the dose curve; as a rule, active = well fitted inhibition curve with a large enough effect; inconclusive = small, poorly fitted or top-dose-only effect; inactive = flat fitted curve, though single readings scatter.

How the values were obtained:
Experiment in all cases: Cytotoxic Profiling of Annotated Libraries Using Quantitative High-Throughput Screening (AID 1296008); also: nearly all actives have a fitted effect of over 60% in size
Conditions in all cases: Five cell lines viability, CellTiter-Glo ATP luminescence, 48-72 h; max response: active compounds read low
CRL-7250 = system: CRL-7250
In short: (§1)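 Cells exposed to compounds for 48 or 72 hr at 37 degrees Celsius. Viability read as ATP-coupled luminescence with CellTiter-Glo after 10 min at room temperature.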

HEK293 = system: HEK293
In short: as §1

HaCat = system: HaCat
In short: as §1

KB-3-1 = system: KB-3-1
In short: as §1
% is scaled to controls: 0 for no effect and ±100 for the full control effect; potency is read from the fitted curve at half-maximal effect.

## COC(=O)C[C@H]1[C@]2(C)C3=C(C)[C@H](c4ccoc4)C[C@H]3O[C@@H]2[C@H](OC(C)=O)C2[C@](C)(C(=O)OC)C=CC(=O)[C@@]21C (some centres not stated)
CRL-7250
  max response: 0.289%
HEK293
  max response: -6.04%
HaCat
  max response: -0.0032%
KB-3-1
  max response: 1.1%

## CC1=C2C[C@H]3O[C@@]3(C)CCC3O[C@@]3(C)C[C@@]2(O)OC1=O (some centres not stated)
CRL-7250
  outcome: inactive
HEK293
  max response: -4.05%
HaCat
  max response: -4.97%
KB-3-1
  outcome: inactive

## C/C=C/C1=CC2=C(CO1)C(=O)C(C)(O)C(OC(=O)c1c(C)cc(OC)cc1O)C2 (configuration not stated)
CRL-7250
  max response: -7.89%
HEK293
  Potency: 11.4 µM (active)
HaCat
  outcome: inactive
KB-3-1
  max response: 3.88%

## C#CCN(Cc1cc2c(=O)[nH]c(C)nc2cc1Br)c1ccc(C(=O)NCc2cccnc2)cc1
CRL-7250
  Potency: 0.0517 µM (active)
HEK293
  Potency: 0.0046 µM (active)
HaCat
  Potency: 0.0411 µM (active)
KB-3-1
  Potency: 0.0052 µM (active)

## C=CC/C=C\C/C=C\CCCCCCCc1cccc(O)c1C(=O)O
CRL-7250
  outcome: inactive
HEK293
  max response: -5.53%
HaCat
  max response: 3.56%
KB-3-1
  max response: 4.36%

## COc1ccc(F)cc1-c1cc(NC(=O)[C@@H]2CCCNC2)ncc1Cl
CRL-7250
  Potency: 0.291 µM (active)
HEK293
  Potency: 0.259 µM (active)
HaCat
  Potency: 1.16 µM (active)
KB-3-1
  Potency: 0.231 µM (active)

## CC12CCC3c4ccc(O)cc4CCC3C1CC(OC1OC(C(=O)O)C(O)C(O)C1O)C2O (configuration not stated)
CRL-7250
  max response: -23.2%
HEK293
  max response: 4.04%
HaCat
  max response: -15%
KB-3-1
  outcome: inactive

## CN1CCN(C2CCC(n3cc(-c4ccc(Oc5ccccc5)cc4)c4c(N)ncnc43)CC2)CC1 (configuration not stated)
CRL-7250
  Potency: 5.8 µM (active)
HEK293
  Potency: 18.4 µM (active)
HaCat
  Potency: 1.03 µM (active)
KB-3-1
  Potency: 20.6 µM (active)

## O=C1OCC(c2ccccc2)=C1Cc1ccccc1
CRL-7250
  max response: -11.2%
HEK293
  max response: 0.652%
HaCat
  max response: -5.17%
KB-3-1
  max response: -0.0133%

## COc1cc(NC(=O)Nc2cccc(CNC(=O)O[C@H]3CCOC3)c2)ccc1-c1cnco1
CRL-7250
  Potency: 8.2 µM (active)
HEK293
  Potency: 2.31 µM (active)
HaCat
  max response: -5.46%
KB-3-1
  Potency: 4.11 µM (active)

## CC(C)CC1NC(=O)C2CC3(O)c4ccccc4NC3N2C1=O (configuration not stated)
CRL-7250
  max response: -2.34%
HEK293
  max response: 2.06%
HaCat
  max response: -17.2%
KB-3-1
  max response: 7.2%

## O=C1NC2CCc3nc4ccccc4c(=O)n3C2=Nc2ccccc21 (configuration not stated)
CRL-7250
  max response: 2.4%
HEK293
  max response: -3.35%
HaCat
  max response: 3.54%
KB-3-1
  outcome: inactive

## CC(C)(C)NCCCNC(=O)c1cccc(Br)c1
CRL-7250
  outcome: inactive
HEK293
  max response: 0.813%
HaCat
  max response: 4.1%
KB-3-1
  max response: 6.67%

## CC1(C)CC2=C3C=CC4C5(C)CCC(O)C(C)(C)C5CCC4(C)C3(C)CCC2(C)C(O)C1 (configuration not stated)
CRL-7250
  max response: -3.63%
HEK293
  max response: -1.33%
HaCat
  max response: -3.58%
KB-3-1
  max response: -4.92%

## C[C@@H]1O[C@@H](O[C@H]2[C@H](O)[C@@H](O[C@@H]3O[C@H](CO)[C@@H](O)[C@H](O[C@@H]4O[C@H](CO)[C@@H](O)[C@H](O)[C@H]4O)[C@H]3O)[C@H](O[C@H]3CC[C@@]4(C)C(=CC[C@@H]5C4CC[C@@]4(C)C5C[C@@H]5OC6(CC[C@@](C)(CO[C@@H]7O[C@H](CO)[C@@H](O)[C@H](O)[C@H]7O)O6)[C@@H](C)[C@@H]54)C3)O[C@@H]2CO)[C@H](O)[C@H](O)[C@H]1O (some centres not stated)
CRL-7250
  max response: -2.4%
HEK293
  max response: 3.47%
HaCat
  max response: -19%
KB-3-1
  max response: 4.11%

## CN(C)C/C=C/C(=O)Nc1cc2c(Nc3ccc(F)c(Cl)c3)ncnc2cc1OC1CCOC1 (configuration not stated)
CRL-7250
  Potency: 11.6 µM (active)
HEK293
  Potency: 5.8 µM (active)
HaCat
  Potency: 0.517 µM (active)
KB-3-1
  Potency: 5.17 µM (active)

## Clc1cc2c(NC3CCCC3)nnc(-c3ccncc3)c2cc1Cl
CRL-7250
  max response: -13.3%
HEK293
  max response: -9.96%
HaCat
  max response: -55.6%
KB-3-1
  max response: 2.36%

## C=C1C[C@]23C[C@H]1[C@@H](O)C[C@H]2[C@@]12C=C[C@H](O)[C@@](C)(C(=O)O1)[C@H]2[C@@H]3C(=O)O
CRL-7250
  max response: 0.0204%
HEK293
  max response: -1.36%
HaCat
  max response: -32.5%
KB-3-1
  max response: -2.31%

## COC(=O)[C@@H](O)[C@H]1[C@@]2(C)CC3(O)[C@@H](C(=O)[C@H]2O)[C@]24O[C@]25CC(=O)O[C@@H](c2ccoc2)[C@]5(C)CCC4[C@]13C (some centres not stated)
CRL-7250
  outcome: inactive
HEK293
  max response: -0.209%
HaCat
  max response: 4.1%
KB-3-1
  max response: 7.49%

## CC1=C(C)C(=O)OC(C(C)C2CCC3C4C5OC5C5(O)CC(OC6OC(CO)C(OC7OC(C)C(O)C(O)C7O)C(O)C6O)CC(O)C5(C)C4CCC23C)C1 (configuration not stated)
CRL-7250
  outcome: inactive
HEK293
  max response: -0.932%
HaCat
  max response: 4.81%
KB-3-1
  outcome: inactive

## COC(=O)C1=CO[C@@H](O[C@@H]2O[C@H](CO)[C@@H](O)[C@H](O)[C@H]2O)C2C1C(=O)C[C@H]2C (some centres not stated)
CRL-7250
  max response: -1.68%
HEK293
  max response: -7.74%
HaCat
  outcome: inactive
KB-3-1
  outcome: inactive

## O=C(O)[C@@H]1C[C@H]2C[C@@H](CCc3nn[nH]n3)CC[C@H]2CN1
CRL-7250
  max response: 0.564%
HEK293
  max response: 1.79%
HaCat
  max response: 2.14%
KB-3-1
  outcome: inactive

## Cc1cc(C(=O)N2CCCCc3ccccc32)ccc1CNC(=O)N1CCC[C@H]1C(=O)N(C)C
CRL-7250
  max response: -2.89%
HEK293
  max response: -0.739%
HaCat
  max response: -11%
KB-3-1
  max response: 4.93%

## CC(=O)O[C@@H]1[C@@H](OC(=O)/C=C/c2ccccc2)[C@@H](OC(C)=O)[C@H](O[C@H]2[C@@H]3C=CO[C@@H](O[C@@H]4O[C@H](CO)[C@@H](O)[C@H](O)[C@H]4O)[C@@H]3[C@@]3(CO)O[C@@H]23)O[C@H]1C
CRL-7250
  outcome: inactive
HEK293
  max response: -5.93%
HaCat
  max response: -11.2%
KB-3-1
  outcome: inactive

## COc1cc(C2Oc3c(OC)cc(CCCO)cc3C2CO)ccc1O[C@H]1O[C@H](C)[C@@H](O)[C@H](O)[C@@H]1O (some centres not stated)
CRL-7250
  outcome: inactive
HEK293
  max response: -0.663%
HaCat
  max response: -14.3%
KB-3-1
  max response: -4.42%

## CC1=CC(=O)C(=C(C)C)CC2C1CCC2(C)O (configuration not stated)
CRL-7250
  max response: -11.2%
HEK293
  max response: 4.65%
HaCat
  max response: -1.27%
KB-3-1
  max response: 8.27%

## COc1ccc2c(OC)c3ccoc3nc2c1OC
CRL-7250
  max response: -6.93%
HEK293
  max response: -25.3%
HaCat
  max response: -7.51%
KB-3-1
  max response: 4.27%

## OC[C@H]1O[C@@H](O[C@H]2[C@H](OCCc3ccccc3)O[C@H](CO)[C@@H](O)[C@@H]2O)[C@H](O)[C@@H](O)[C@@H]1O
CRL-7250
  outcome: inactive
HEK293
  max response: -0.444%
HaCat
  max response: -12%
KB-3-1
  max response: 5.74%

## C[C@@H]1CCC/C=C/[C@H]2CC(=O)C[C@@H]2[C@@H](O)/C=C/C(=O)O1
CRL-7250
  max response: -3.74%
HEK293
  max response: -12%
HaCat
  max response: -12.2%
KB-3-1
  max response: 8.18%

## C=C(C)[C@@H]1CC[C@]2(C)CC[C@]3(C)[C@H](CC[C@@H]4[C@@]5(C)CC[C@@H](O)C(C)(C)[C@@H]5CC[C@]43C)[C@@H]12
CRL-7250
  max response: -1.57%
HEK293
  max response: -21%
HaCat
  max response: 0.908%
KB-3-1
  max response: -4.19%

## C=C(C(=O)O)[C@H]1C[C@]2(C)[C@@H](O)CC[C@]23O[C@H]1C[C@@H]3C
CRL-7250
  max response: -8.76%
HEK293
  max response: -6.98%
HaCat
  outcome: inactive
KB-3-1
  outcome: inactive

## CC1CC(O)/C=C/C(O)C(O)CC(=O)Cc2c(Cl)c(O)cc(O)c2C(=O)O1 (configuration not stated)
CRL-7250
  max response: 2.61%
HEK293
  max response: 0.716%
HaCat
  max response: -4.28%
KB-3-1
  outcome: inactive

## Cc1ccc(S(=O)(=O)c2ccc([N+](=O)[O-])o2)cc1
CRL-7250
  Potency: 5.8 µM (active)
HEK293
  Potency: 1.03 µM (active)
HaCat
  Potency: 6.51 µM (active)
KB-3-1
  Potency: 23.1 µM (active)

## C=CC(=O)Nc1cc(Nc2nccc(-c3c[nH]c4ccccc34)n2)c(OC)cc1N(C)CCN(C)C
CRL-7250
  Potency: 18.4 µM (active)
HEK293
  Potency: 5.17 µM (active)
HaCat
  Potency: 0.0366 µM (active)
KB-3-1
  Potency: 8.2 µM (active)

## CC(Nc1ncnc2nc[nH]c12)c1cc2cccc(Cl)c2c(=O)n1-c1ccccc1 (configuration not stated)
CRL-7250
  max response: -7.8%
HEK293
  Potency: 18.4 µM (active)
HaCat
  Potency: 20.6 µM (active)
KB-3-1
  max response: -11.3%

## COc1ccc(C2(O)CCC(N3CC[C@@H](NC(=O)CNC(=O)c4cccc(C(F)(F)F)c4)C3)CC2)cn1 (some centres not stated)
CRL-7250
  max response: -18%
HEK293
  max response: -19.1%
HaCat
  max response: 0.0677%
KB-3-1
  max response: -12.4%

## CC(C)=CCC/C(C)=C/CO[C@@H]1O[C@H](CO)[C@@H](O)[C@H](O)[C@H]1O
CRL-7250
  max response: -5.48%
HEK293
  max response: 1.41%
HaCat
  outcome: inactive
KB-3-1
  outcome: inactive

## COc1cc(/C=C/C=O)cc(OC)c1O[C@@H]1O[C@H](CO)[C@@H](O)[C@H](O)[C@H]1O
CRL-7250
  max response: -11.6%
HEK293
  max response: -3.11%
HaCat
  outcome: inactive
KB-3-1
  outcome: inactive

## COc1c2c(c(C)c3c1C(=O)OC3)O[C@@]1(C)CC(O)C(C(C)(C)O)[C@](C)(CCC(=O)O)[C@H]1C2 (some centres not stated)
CRL-7250
  outcome: inactive
HEK293
  max response: 4.24%
HaCat
  max response: 2%
KB-3-1
  outcome: inactive

## C=C1C(=O)OC2C1C(O)CC1(C)C(O)CCC(C=O)C21 (configuration not stated)
CRL-7250
  outcome: inactive
HEK293
  max response: -0.284%
HaCat
  max response: -11.8%
KB-3-1
  outcome: inactive

## CC(C)CN(C[C@@H](O)[C@H](Cc1ccccc1)NC(=O)O[C@@H]1CO[C@H]2OCC[C@H]21)S(=O)(=O)c1ccc(N)cc1
CRL-7250
  max response: 4.36%
HEK293
  max response: -6.82%
HaCat
  max response: -6.53%
KB-3-1
  max response: -3.21%

## COC(=O)[C@H](O)[C@H]1C(C)(C)[C@H](OC(=O)C(C)C)[C@@]2(O)C(=O)[C@]1(C)C1CC[C@]3(C)C(CC(=O)O[C@H]3c3ccoc3)[C@]13O[C@@H]32 (some centres not stated)
CRL-7250
  max response: -16.9%
HEK293
  max response: -5.39%
HaCat
  max response: -4.38%
KB-3-1
  outcome: inactive

## CC(C)CCC[C@@H](C)[C@H]1CC[C@H]2[C@@H]3CC(=O)[C@H]4C[C@@H](O)CC[C@]4(C)[C@H]3CC[C@]12C
CRL-7250
  max response: -2.74%
HEK293
  max response: -0.18%
HaCat
  outcome: inactive
KB-3-1
  max response: -11.4%
